How the values were obtained:
Assay in all cases: log2 ratio of Biotin-Ahx-Ub-VS probe labelling (fragment/DMSO); higher = less target engagement (more negative = stronger competition), active = hit call of the paper (q ≤ 0.05, log2 ratio ≤ -1)
Conditions in all cases: compound concentration: 200 uM; treatment time: 3 h
USP34 = USP34 (UniProt Q70CQ2)
Summary of the method: (§1)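 HEK293T lysate, 495 µg per sample in Tris/CHAPS/IGEPAL buffer with protease inhibitors, was treated in triplicate with fragment at 200 µM or vehicle for 3 h and then with Biotin-Ahx-Ub-VS at 0.5 µM final for 1 h. Labelled DUBs were NeutrAvidin-enriched, digested with LysC and trypsin, and run by diaPASEF LC-MS/MS. Spectronaut label-free quantities were global-median-normalised, and values are average log2 fragment/vehicle ratios by unpaired t-test on proteins with ≥2 unique peptides.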

USP36 = target: T1, USP36 (UniProt Q9P275)
T1 sequence (whole entry): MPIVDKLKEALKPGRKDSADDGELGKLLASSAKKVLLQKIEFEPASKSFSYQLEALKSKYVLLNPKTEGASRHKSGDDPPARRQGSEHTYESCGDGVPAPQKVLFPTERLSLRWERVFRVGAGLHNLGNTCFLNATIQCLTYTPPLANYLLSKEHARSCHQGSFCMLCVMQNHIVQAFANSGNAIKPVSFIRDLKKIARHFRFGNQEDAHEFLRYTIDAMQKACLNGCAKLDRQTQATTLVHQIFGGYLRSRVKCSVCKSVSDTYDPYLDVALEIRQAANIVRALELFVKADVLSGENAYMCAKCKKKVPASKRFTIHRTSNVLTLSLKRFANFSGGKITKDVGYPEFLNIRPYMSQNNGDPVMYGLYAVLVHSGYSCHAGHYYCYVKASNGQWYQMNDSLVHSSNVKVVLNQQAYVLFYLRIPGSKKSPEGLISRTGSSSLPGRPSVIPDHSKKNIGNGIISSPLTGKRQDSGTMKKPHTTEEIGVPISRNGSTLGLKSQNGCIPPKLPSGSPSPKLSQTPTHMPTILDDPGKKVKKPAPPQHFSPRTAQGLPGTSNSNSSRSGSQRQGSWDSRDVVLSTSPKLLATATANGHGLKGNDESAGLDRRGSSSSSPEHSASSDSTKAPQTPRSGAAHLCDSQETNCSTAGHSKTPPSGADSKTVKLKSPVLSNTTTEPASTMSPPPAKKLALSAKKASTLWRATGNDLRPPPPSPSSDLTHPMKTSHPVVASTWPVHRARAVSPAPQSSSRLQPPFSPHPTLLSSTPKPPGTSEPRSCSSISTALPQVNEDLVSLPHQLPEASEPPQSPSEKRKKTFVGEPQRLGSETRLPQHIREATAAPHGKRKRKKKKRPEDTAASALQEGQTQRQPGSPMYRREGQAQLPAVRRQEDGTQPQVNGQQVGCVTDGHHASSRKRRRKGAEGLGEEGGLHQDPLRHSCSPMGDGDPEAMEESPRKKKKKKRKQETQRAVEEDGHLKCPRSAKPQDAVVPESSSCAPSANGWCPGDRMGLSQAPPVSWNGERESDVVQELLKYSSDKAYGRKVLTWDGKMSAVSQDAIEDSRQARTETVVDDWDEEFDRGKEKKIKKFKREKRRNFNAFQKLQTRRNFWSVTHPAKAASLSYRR
Summary of the method: as §1

USP38 = target: T2, USP38 (UniProt Q8NB14)
T2 sequence (whole entry): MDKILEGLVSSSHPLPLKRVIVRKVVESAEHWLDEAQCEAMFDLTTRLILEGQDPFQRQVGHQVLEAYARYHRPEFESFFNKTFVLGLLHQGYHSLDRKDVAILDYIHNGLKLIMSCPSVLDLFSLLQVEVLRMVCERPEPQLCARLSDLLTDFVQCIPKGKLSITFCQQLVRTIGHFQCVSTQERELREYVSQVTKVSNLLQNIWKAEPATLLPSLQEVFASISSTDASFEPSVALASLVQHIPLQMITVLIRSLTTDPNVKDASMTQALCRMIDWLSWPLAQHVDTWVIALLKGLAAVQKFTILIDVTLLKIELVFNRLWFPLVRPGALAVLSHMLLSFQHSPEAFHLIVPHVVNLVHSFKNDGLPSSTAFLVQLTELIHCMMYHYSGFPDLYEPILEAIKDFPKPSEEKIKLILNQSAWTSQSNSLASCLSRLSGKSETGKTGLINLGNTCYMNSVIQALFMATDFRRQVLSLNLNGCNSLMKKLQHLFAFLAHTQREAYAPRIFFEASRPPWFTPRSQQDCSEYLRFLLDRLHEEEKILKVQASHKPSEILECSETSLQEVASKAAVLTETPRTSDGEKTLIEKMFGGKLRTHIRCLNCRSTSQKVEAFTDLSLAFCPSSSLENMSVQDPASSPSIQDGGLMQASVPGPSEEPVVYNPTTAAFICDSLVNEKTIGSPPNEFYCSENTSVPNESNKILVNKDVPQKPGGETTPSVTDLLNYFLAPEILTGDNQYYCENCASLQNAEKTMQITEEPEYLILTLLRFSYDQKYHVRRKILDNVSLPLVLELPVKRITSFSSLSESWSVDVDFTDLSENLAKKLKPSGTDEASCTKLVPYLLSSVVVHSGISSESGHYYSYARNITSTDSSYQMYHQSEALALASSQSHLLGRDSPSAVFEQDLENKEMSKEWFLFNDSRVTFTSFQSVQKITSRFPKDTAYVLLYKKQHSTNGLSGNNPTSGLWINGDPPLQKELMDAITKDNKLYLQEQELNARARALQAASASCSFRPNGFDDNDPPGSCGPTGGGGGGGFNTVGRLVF
Summary of the method: as §1

USP39 = target: T3, USP39 (UniProt Q53GS9)
T3 sequence (whole entry): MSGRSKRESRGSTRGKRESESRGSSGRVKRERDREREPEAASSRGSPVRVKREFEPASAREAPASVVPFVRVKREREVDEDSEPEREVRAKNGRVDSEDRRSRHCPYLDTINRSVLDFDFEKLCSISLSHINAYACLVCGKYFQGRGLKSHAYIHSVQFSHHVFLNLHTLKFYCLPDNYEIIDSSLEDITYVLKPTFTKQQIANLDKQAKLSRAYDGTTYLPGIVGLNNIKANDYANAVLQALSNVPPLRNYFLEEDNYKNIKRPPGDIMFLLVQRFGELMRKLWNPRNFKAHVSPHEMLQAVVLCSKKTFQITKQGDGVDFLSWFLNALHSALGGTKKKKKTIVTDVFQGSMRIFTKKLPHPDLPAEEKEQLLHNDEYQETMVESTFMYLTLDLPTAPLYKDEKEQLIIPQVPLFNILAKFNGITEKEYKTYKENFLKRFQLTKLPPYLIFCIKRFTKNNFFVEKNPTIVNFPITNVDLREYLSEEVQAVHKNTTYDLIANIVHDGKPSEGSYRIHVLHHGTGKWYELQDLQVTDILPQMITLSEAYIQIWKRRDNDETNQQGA
Summary of the method: as §1

USP4 = target: T4, USP4 (UniProt Q13107)
T4 sequence (whole entry): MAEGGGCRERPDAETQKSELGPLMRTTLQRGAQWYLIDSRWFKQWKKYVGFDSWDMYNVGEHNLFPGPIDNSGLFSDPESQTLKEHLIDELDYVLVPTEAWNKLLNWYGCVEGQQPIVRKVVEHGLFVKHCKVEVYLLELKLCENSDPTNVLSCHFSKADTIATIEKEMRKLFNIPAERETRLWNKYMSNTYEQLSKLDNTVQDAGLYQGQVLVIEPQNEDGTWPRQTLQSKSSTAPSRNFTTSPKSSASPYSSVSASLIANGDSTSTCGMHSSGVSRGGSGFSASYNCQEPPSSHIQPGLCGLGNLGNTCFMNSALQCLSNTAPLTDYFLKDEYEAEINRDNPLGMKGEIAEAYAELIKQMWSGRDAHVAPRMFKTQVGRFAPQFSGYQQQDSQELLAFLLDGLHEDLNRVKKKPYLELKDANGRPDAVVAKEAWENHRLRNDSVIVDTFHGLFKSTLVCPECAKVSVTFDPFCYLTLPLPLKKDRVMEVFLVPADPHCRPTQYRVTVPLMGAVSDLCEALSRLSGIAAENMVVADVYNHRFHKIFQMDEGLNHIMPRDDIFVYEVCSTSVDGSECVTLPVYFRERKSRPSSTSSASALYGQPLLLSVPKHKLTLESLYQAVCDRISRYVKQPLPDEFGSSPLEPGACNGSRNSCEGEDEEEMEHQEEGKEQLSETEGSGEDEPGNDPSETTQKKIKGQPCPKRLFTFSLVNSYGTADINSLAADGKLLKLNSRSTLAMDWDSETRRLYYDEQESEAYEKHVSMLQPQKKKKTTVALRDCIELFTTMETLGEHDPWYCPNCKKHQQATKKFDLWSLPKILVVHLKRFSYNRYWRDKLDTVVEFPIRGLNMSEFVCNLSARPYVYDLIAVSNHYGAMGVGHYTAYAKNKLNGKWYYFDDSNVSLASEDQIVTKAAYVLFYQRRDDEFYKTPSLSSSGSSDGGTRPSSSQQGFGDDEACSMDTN
Summary of the method: as §1

Measured: log2 ratio of Biotin-Ahx-Ub-VS probe labelling

Chain of USP34 (Q70CQ2 whole entry, the tested form may be a part): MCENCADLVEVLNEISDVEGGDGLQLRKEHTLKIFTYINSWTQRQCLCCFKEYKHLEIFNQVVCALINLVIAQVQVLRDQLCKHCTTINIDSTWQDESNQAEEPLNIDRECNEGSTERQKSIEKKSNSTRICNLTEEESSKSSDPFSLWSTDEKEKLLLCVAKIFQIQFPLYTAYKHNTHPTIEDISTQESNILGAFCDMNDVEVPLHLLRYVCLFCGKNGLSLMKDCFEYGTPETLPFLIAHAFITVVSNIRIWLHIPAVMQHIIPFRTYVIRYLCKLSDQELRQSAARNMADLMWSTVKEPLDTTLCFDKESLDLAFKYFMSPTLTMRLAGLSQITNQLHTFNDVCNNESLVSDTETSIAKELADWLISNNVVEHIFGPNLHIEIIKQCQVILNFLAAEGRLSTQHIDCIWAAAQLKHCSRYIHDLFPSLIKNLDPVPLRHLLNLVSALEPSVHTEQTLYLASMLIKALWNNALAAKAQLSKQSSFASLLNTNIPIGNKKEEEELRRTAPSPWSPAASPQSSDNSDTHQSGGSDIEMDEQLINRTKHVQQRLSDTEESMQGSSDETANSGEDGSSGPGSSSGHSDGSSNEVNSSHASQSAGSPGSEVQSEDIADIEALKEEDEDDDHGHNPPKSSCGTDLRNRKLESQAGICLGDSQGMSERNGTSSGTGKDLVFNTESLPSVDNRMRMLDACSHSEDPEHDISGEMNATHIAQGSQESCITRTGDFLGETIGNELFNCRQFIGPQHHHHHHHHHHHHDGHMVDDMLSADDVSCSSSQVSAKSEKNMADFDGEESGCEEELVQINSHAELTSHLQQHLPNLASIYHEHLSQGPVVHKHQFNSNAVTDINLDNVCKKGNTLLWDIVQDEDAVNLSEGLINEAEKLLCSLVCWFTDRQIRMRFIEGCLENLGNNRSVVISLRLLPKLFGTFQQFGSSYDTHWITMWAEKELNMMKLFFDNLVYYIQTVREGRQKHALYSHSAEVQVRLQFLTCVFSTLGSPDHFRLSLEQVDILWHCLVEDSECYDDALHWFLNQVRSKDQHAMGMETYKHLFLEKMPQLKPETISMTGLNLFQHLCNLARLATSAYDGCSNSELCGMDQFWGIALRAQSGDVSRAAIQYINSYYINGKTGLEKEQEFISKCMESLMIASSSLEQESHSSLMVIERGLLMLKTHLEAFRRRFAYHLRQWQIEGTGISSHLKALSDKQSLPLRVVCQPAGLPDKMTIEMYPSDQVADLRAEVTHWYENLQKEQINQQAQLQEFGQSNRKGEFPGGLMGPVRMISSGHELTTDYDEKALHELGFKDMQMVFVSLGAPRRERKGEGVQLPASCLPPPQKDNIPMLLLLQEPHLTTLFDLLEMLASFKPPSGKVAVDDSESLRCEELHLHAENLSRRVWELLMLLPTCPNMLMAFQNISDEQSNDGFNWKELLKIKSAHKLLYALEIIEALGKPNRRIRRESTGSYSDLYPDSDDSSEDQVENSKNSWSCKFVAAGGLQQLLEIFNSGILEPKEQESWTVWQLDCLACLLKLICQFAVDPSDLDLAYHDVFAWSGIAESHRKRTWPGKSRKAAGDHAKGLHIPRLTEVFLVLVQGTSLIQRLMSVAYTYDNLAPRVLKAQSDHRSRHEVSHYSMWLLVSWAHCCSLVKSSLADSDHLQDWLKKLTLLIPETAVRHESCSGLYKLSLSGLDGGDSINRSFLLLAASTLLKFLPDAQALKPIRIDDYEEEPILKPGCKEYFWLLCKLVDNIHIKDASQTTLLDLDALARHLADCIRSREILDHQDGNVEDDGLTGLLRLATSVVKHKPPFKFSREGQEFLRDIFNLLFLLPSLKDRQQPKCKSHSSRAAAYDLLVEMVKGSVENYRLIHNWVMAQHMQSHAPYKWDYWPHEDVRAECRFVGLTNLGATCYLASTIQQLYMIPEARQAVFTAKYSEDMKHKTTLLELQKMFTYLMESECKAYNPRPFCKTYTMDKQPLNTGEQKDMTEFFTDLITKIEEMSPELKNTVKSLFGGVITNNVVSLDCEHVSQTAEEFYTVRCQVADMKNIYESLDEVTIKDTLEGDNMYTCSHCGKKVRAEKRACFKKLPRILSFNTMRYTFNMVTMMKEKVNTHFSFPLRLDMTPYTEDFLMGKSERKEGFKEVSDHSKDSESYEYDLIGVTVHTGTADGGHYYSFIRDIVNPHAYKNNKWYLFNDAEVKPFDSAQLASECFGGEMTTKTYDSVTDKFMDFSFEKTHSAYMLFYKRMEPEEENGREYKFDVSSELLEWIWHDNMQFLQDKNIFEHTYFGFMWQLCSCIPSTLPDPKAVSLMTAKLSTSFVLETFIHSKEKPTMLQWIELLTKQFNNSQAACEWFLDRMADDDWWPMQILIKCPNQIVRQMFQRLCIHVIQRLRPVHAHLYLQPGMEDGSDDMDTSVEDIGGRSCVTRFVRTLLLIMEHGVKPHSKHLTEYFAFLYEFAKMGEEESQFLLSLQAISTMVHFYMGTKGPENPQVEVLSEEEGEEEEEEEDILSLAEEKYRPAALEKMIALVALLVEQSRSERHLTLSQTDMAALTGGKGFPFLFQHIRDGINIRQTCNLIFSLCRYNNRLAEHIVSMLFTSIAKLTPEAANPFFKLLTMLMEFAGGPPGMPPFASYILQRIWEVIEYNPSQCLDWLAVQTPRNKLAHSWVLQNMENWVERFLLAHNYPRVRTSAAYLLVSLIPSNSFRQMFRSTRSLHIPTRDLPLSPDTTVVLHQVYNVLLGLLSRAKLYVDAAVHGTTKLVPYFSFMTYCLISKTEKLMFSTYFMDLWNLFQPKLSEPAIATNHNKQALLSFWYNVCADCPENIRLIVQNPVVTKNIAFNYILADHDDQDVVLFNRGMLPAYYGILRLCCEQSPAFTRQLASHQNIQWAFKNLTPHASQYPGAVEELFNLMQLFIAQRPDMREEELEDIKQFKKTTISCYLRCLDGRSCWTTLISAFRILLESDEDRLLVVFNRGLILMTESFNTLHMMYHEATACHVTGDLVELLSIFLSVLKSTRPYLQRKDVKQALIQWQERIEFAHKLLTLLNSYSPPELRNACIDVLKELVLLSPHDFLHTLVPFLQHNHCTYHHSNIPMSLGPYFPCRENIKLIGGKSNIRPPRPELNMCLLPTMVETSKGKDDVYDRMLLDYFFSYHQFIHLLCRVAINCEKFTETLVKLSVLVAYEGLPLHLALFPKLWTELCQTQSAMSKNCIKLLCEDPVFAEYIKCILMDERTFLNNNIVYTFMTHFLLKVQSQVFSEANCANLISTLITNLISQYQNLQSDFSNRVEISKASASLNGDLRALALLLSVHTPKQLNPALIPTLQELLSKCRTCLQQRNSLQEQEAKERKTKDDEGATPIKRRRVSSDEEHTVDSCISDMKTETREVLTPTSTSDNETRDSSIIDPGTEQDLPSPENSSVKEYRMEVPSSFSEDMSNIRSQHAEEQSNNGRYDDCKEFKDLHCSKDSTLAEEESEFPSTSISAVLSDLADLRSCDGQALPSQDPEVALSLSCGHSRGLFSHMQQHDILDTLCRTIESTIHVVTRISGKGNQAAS

O=C(CCl)N1CCN2C(=O)CCC2C1 (stereo not given)
inactive: USP34 -0.0311 | USP36 0.272 | USP38 0.0868 | USP39 -0.106 | USP4 -0.0639
